# Source: PubChem (National Center for Advancing Translational Sciences (NCATS))
# This is a sample that favours compounds with a hit; in the whole collection about 7.8% have one here.
# HCV inh: HCV inhibition; Huh7.5.1 HCVcc-Cre infection, luciferase reporter, 44 h; Potency, µM (top dose mostly 41.8 µM), without a hit: top-dose activity change, negative = inhibition, actives largely listed as inhibitors; 340,000 compounds, 3.4% hits; AID 651820; active = well fitted inhibition curve with a large enough effect; inconclusive = small, poorly fitted or top-dose-only effect, or another doubt; inactive = no such curve, though single readings can be large or run the other way; also: potency is read from the fitted curve at half-maximal effect
#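 Infectious HCVcc-Cre (~0.5 moi) was added to cells just after compound, with cells seeded 4 h earlier at 1,000 per well. Luciferase activity after 44 h culture reported infection; substrate was incubated 15 min at room temperature before reading.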
# Lassa entry inh: Lassa virus entry inhibition. Lassa virus pseudotype entry inhibition, cell reporter. Potency, µM (highest dose often 37.9 µM), for inactives: at the highest dose activity change, negative = inhibition, actives largely listed as inhibitors. 300,000 compounds, 1.2% hits. AID 540256; calls by dose curve; tested in HEK293 cells; also: potency is read from the fitted curve at half-maximal effect; nearly all actives have a fitted effect of over 50% in size
# Vaccinia Venus: vaccinia inhibition (Venus reporter). Potency, µM (titrated, usually from 36.5 µM), without a hit: top-dose activity change, negative = inhibition, most hits filed as inhibitors. Vaccinia virus Venus reporter expression, fluorescence. 330,000 compounds, 0.46% hits. AID 720580; calls by dose curve; tested in A549 cells; also: potency is read from the fitted curve at half-maximal effect; nearly all actives have a fitted effect of over 30% in size
# Marburg entry inh: inhibitors of Marburg virus binding or cell entry. 300,000 compounds, 1.8% hits. Marburg virus pseudotyped entry inhibition, cell reporter. Potency, µM (doses to about 37.8 µM), without a hit: at the highest dose activity change, negative = inhibition, usual class: inhibitors; calls by dose curve; tested in HEK293 cells; also: potency is read from the fitted curve at half-maximal effect
# VACV mCherry inh: vaccinia inhibition (mCherry reporter); Vaccinia virus mCherry reporter infection, fluorescence; Potency, µM (doses to about 36.5 µM), without a hit: at the highest dose activity change, negative = inhibition, actives largely listed as inhibitors; 310,000 compounds, 0.63% hits; AID 720579; calls by dose curve; tested in A549 cells; also: potency is read from the fitted curve at half-maximal effect; nearly all actives have a fitted effect of over 35% in size
# HCMV inh: inhibitors of human cytomegalovirus | HFF cells, HCMV-luciferase reporter, 72 h; hits give low values | activity change, negative = inhibition, % at 57.5 µM | 410,000 compounds, 4.5% hits; in the data active = activity change below about -60%; inconclusive = no clear call, values can overlap the other calls; inactive = above about -39%
#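 Human foreskin fibroblasts infected with luciferase-reporter HCMV at MOI 1 PFU/cell, compounds at two doses. Luciferase measured 72 h post infection; normalized to buffer-only basal and Salinomycin (10uM) controls.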
# Numbers without * were called inactive; i = inactive; ? = inconclusive; / = not tested or not shown; ! = not confirmed by another sample; [ ] = remark or other dose. % is scaled to controls: 0 for no effect and ±100 for the full control effect.
SMILES,HCV inh,Lassa entry inh,Vaccinia Venus,Marburg entry inh,VACV mCherry inh,HCMV inh
Oc1ccccc1-c1nc(NC2CCCC2)c2ccccc2n1,?,/,/,/,/,28
Cc1cc(C)cc(-n2ccnc2SCC(=O)Nc2nc3ccc(C)cc3s2)c1,/,-17%[46.1 µM],-22%,/,i,9
O=C(NC1CCCN(Cc2ccc(Cl)cc2)C1)c1cccc(N2CCCC2=O)c1 (centres undefined),-31%,-5%,-20%,-18%,-7%,-6
COc1ccccc1Nc1nc(N2CCOCC2)nc(N2CCOCC2)n1,?,-9%[46.1 µM],-15%,4µM*,-24%,?
c1ccc(CN2CCC3(CCCc4ccccc43)CC2)cc1,?,?,-28%,6.3µM*,-14%,-7
CCC(CC)C(=O)NCc1nc2cccnc2n1Cc1ccc(F)cc1,/,1%[46.1 µM],-13%,/,-15%,?
C/C(CC(=O)N1CCN(C=O)CC1)=N\NC(=O)c1ccc([N+](=O)[O-])cc1,10%,/,/,/,/,-34
COc1ccc(Cl)cc1NC(=O)c1nn(-c2ccc(C)cc2)c(=O)n(C)c1=O,/,?,-11%,/,-15%,7
Cc1ccc(N2CC(NC(=O)c3cccc(Cl)c3)CC2=O)cc1C (centres undefined),/,-20%[46.1 µM],-8%[7.34 µM],/,0%[7.34 µM],-7
Cc1cc(NCCN2CCOCC2)n2nc(C)c(-c3ccc(Cl)cc3)c2n1,10µM*,?,6%,?,/,-2
CCc1ccc(CN(C(=O)c2cc(=O)c3ccc(C)cc3o2)C2CCS(=O)(=O)C2)cc1 (centres undefined),/,-9%[46.1 µM],-15%[7.34 µM],-14%[46.1 µM],-9%[7.34 µM],-34
Nc1ccccc1C(=O)NNC1=C(C(=O)C(F)(F)F)CCC1,?,-21%,-5%[7.34 µM],6%[46.1 µM],-23%[7.34 µM],-85*
COc1ccc(OC)c2sc(N3CCc4ccccc4C3)nc12,?,-2%,-6%,-30%[46.1 µM],-8%,-76*
COc1ccc(C)cc1NC(=O)Nc1ccccc1,3.2µM*,1%,-23%,0%,/,40
COc1ccc(CNC(=O)COc2ccc(S(=O)(=O)N3CCCCC3)cc2)cc1,-2%,-13%,-17%,2%,i,8
O=C(c1cc(Br)ccc1O)N(Cc1ccco1)Cc1cccs1,/,/,-15%,/,-5%,/
CN(C)c1ccc(NC(=O)/C=C/c2c(Cl)cccc2Cl)cc1,?,?,6%,?,28µM*,?
CCc1ccc(NC(=O)Cn2c(=O)n(CCCC(=O)NCc3ccccc3OC)c(=O)c3ccccc32)cc1,/,7%[46.1 µM],-11%,?,-16%,15
COc1ccccc1CNC(=O)c1cc(C)nc2ccccc12,?,-10%,-8%,3%[46.1 µM],-10%,-2
Cc1ccc(NC(=O)COC(=O)c2ccc(OC(F)F)cc2)cc1S(=O)(=O)N1CCCCC1,-20%,/,/,/,/,-12
CNc1cc(C(=O)O)nc2ccccc12,/,/,-10%,/,36%,/
CCCCc1ccc(S(=O)(=O)N[C@H]2CC[C@@]34CCCN3C(=O)CCC[C@H]4[C@H]2C)cc1,/,/,/,/,/,-1
Cc1cccc(NC(=O)CSc2cccc3cccnc23)c1C,-9%,-8%[46.1 µM],-21%,16%[46.1 µM],-8%,-7
Cc1cc(C)nc(S[C@H]2C[C@@H](C(=O)N3CCN(c4ccccc4F)CC3)N(Cc3ccccc3F)C2)n1,/,/,0%,/,-8%,/
CCOC(=O)N1CCC(NC(=O)c2ccc3c(c2)N=C(CC)c2ccccc2S3)CC1,10µM*,/,-9%[7.34 µM],/,-17%[7.34 µM],?
SMILES,HCV inh,Lassa entry inh,Vaccinia Venus,Marburg entry inh,VACV mCherry inh,HCMV inh
O=C(Nc1ccc(F)cc1)c1ccc(Cn2nc(N3CCN(c4ccccc4)CC3)ccc2=O)o1,/,?,?,/,-29%,-62*
Cc1ccc(C(=O)Nc2ccon2)cc1S(=O)(=O)N1CCCCCC1,?,1%,/,8%,/,-101*
CC1(C(=O)NS(=O)(=O)Cc2ccccc2)CCN1C(=O)Cc1ccccc1Cl (centres undefined),/,/,-4%,/,11%,-62*
CC(C)(C)C1CCc2nc(NC(=O)c3ccc([N+](=O)[O-])cc3)sc2C1 (centres undefined),/,9%[46.1 µM],-2%,2%[46.1 µM],-16%,-74*
Cc1ccc(NC(=O)c2ccc(CN3CCc4ccccc4C3)cc2)cc1,?,?,-21%,?,?,-79*
COc1cc2c(cc1NC(=O)COc1ccccc1OC)oc1ccccc12,?,1%,/,-25%,/,-21
O=C(Nc1ccc2c(c1)CCCN2C(=O)c1cccs1)c1ccccc1Cl,/,?,3%,/,-6%,-67*
COc1ccc(-c2nn(C)c3sc(C(=O)N4CCN(c5cc(Cl)ccc5C)CC4)cc23)cc1OC,/,-27%[46.1 µM],-4%,?,4%,-3
CCCCCNC(=O)c1c[nH]c2ccc(S(=O)(=O)N3CCC(C)CC3)cc2c1=O,/,-7%[46.1 µM],-22%,/,?,9
Cc1cc(Cl)c(S(=O)(=O)N2CCSCC2)cc1OCC(=O)NC1CCCCC1,6.3µM*,?,/,9.2µM*,/,-95*
Cc1csc2c(NC3CCN(Cc4ccccc4)CC3)ncnc12,?,-14%[46.1 µM],-28%,2.8µM*,-21%,-18
Nc1nnc(SCC(=O)Nc2sc3c(c2C(=O)c2ccccc2)CCCC3)s1,?,6%,-14%,?,-26%,-17
Cc1cc2c(n1-c1ccc(C(=O)NCc3ccc(OC(C)C)cc3)cc1)CCCC2,/,?,-27%,/,?,-99*
CCN1/C(=C\C=C(C(C)=O)C(C)=O)Sc2ccccc21,-21%,-20%[46.1 µM],-1%,-2%[46.1 µM],-22%,23
Cc1cccc(-n2ncc3c(N4CCC(C)CC4)ncnc32)c1,-3%,/,-7%,/,6%,147
Cc1ccccc1-n1c(=O)/c(=C/c2ccco2)s/c1=C(/C#N)C(=O)Nc1ccccc1,/,/,/,-28%,/,/
C[C@H]1[C@@H](NS(=O)(=O)c2ccc([N+](=O)[O-])cc2)CC[C@@]23CCCN2C(=O)CCC[C@@H]13,/,/,/,/,/,-21
